Measurements taken from PubChem BioAssay AID588466 (NMMLSC, 2011).
The whole screen tested about 2,100 compounds, of which about 30 (1%) were called active.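 Rule for the calls: active = compounds whose mean binding response over two repeats is below 75% of the DMSO control; inactive = the rest.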 Not all results are given here.

biological target: Desmoglein-3 (Homo sapiens) (UniProt P32926); assay: inhibitors of anti-DSG3 scFv binding to DSG3, confirmation, biochemical, cherry pick 1, bead-based, flow cytometry (AID 588466); settings: Protein G beads with DSG3, scFv-GFP binding, at 10 µM, stronger effect = lower value;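 note: 100% = 2% DMSO vehicle and 0% = excess soluble DSG3 blocking control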
Sequence (P32926 whole entry, looked up): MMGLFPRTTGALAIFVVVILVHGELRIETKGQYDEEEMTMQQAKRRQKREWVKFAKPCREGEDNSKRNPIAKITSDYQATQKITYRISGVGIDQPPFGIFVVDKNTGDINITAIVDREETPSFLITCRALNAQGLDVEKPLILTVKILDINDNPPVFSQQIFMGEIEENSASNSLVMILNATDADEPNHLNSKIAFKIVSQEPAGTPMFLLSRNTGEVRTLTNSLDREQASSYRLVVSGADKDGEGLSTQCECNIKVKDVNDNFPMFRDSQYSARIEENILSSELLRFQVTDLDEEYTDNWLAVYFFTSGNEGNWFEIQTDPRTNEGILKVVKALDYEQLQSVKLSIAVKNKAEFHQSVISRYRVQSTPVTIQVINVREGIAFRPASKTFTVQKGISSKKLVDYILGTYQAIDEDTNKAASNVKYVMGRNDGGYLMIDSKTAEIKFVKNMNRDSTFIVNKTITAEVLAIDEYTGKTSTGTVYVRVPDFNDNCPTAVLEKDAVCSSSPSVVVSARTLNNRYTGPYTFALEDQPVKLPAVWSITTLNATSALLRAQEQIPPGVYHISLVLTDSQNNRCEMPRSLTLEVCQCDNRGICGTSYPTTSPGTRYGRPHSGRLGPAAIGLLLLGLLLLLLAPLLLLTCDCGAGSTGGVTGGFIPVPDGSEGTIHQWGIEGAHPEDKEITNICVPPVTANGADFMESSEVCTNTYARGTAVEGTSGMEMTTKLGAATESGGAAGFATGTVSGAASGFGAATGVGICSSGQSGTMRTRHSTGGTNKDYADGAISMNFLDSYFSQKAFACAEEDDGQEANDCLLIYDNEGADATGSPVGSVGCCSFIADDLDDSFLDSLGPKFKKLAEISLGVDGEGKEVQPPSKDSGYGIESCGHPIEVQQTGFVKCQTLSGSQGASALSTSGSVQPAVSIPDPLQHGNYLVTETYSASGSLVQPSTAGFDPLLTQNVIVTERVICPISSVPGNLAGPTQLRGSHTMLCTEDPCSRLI

Binding response (% of DMSO), inactive:
CCOC(=O)c1c(S(=O)(=O)NCC(C)c2ccccc2)c(C)n(C)c1C (stereo not given) 97.9%
COc1ccccc1-c1cc(N)n(S(=O)(=O)c2ccc(F)c(C)c2)n1 100%
COc1ccc(Br)c(C(=O)Nc2cccc(S(=O)(=O)N3CCOCC3)c2)c1 98.5%
CC(=O)c1c(C)[nH]c(C(=O)NCc2ccc(Cl)cc2)c1C 105%
CSc1nc2ccc(NC(=O)c3cccs3)cc2s1 102%
CC(=O)N1C(=O)/C(=C2\SC(=S)N(c3c(C)n(C)n(-c4ccccc4)c3=O)C2=O)c2ccccc21 87.6%
COc1ccc(CCNC(=O)COc2cccc(-n3cnnn3)c2)cc1 108%
Cc1ccc(-n2nc3c(c2NC(=O)c2ccc(Br)o2)CSC3)c(C)c1 95.6%
O=[N+]([O-])c1ccc(OCc2cnc(Cl)s2)c([N+](=O)[O-])c1 107%
C=CCn1c(O)c(C2=c3ccccc3=NC2=O)s/c1=N/c1nccs1 71.7%
Cc1ccc(NC(=O)COc2ccc3c(c2)OCO3)c(Cl)c1 98.1%
CCCOC(=O)CSc1nc(N)c(C#N)c(CC)c1C#N 108%
FC(F)(F)c1cc(-c2ccco2)nc(NCCc2ccccc2)n1 106%
CCN1C(=O)[C@H]2[C@@H](c3ccc(C)cc3)N3C(=O)N(c4ccc(OC)cc4)C(=O)[C@@]3(Cc3ccccc3)[C@H]2C1=O 98.4%
CSCC[C@H](NC(=O)C1CCN(S(=O)(=O)c2ccc(C)cc2)CC1)C(=O)NCc1ccco1 106%
CCOc1c(Br)cc(C(=O)Nc2cccc(S(=O)(=O)N3CCOCC3)c2)cc1OC 102%
CC(=O)Nc1nnc(CCS(=O)(=O)c2ccc(C)c(C)c2)s1 104%
CSCCC(NC(=O)C1CCC(C)CC1)C(=O)OCC(=O)c1ccc(Cl)cc1 (stereo not given) 107%
COc1ccc(CNC(=O)c2cnc(C)cn2)cc1 101%
CC(=O)c1ccc(NC(=O)Cn2cnc(S(=O)(=O)N3CCc4ccccc43)c2)cc1 94.8%
CN(c1ccccc1)S(=O)(=O)c1cccc(NC(=O)C2=NNC(=O)CC2)c1 98.4%
CSc1nc(C2CC2)cc(-c2cccs2)c1C#N 94.5%
COc1ccc(-c2nc(C#N)c(NCc3ccccc3Cl)o2)cc1 89.4%
Cc1ccsc1-c1nc(-c2ccccc2)c(-c2ccccc2)[nH]1 77.9%
Cc1cc(C)n2c(SCC(=O)N3CCN(S(=O)(=O)c4ccc(Cl)cc4)CC3)nnc2n1 92.2%
